Laboratory results: PubChem BioAssay AID504692 (The Scripps Research Institute Molecular Screening Center, 2011)
Screen size: about 340,000 compounds; about 2,000 (0.59%) were called active. The sample as a whole holds a higher share of actives than the screen did. A number with no mark means an inactive call. Rule as the data show it: active = activation mostly above about 9.5% (no sharp cut-off); inactive = mostly below about 7.6%.

molecular target: 5-hydroxytryptamine receptor 5A (Homo sapiens) (UniProt P47898); assay: HTR5A agonists in luminescence cell assay, primary screen, counter-screen for OPRM1-OPRD1 heterodimer agonist project, full-deck HTS (AID 504692); details: cell-based, at 9.3 µM, stronger effect = higher value;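 also: 0% = cells with vehicle only and 100% = reference agonist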
Sequence (P47898 whole entry, looked up): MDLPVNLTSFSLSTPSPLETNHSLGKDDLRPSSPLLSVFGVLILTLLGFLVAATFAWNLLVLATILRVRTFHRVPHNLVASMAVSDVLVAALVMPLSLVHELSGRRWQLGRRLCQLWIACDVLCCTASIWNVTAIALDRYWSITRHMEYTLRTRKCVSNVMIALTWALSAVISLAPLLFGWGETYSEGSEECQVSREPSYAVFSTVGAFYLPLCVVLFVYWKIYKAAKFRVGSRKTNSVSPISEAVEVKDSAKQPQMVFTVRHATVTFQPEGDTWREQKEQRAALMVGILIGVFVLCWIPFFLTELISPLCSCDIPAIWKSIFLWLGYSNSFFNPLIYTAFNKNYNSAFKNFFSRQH

Row | SMILES | activation
1 | COc1ccc(Cl)cc1NC(=O)CN(C)C(=O)c1cc(-c2cccs2)nn1-c1ccccc1 | -7.03%
2 | CCC(C)[C@@H](C(=O)N1CCNCC1)n1cc(CCCCN)nn1 (some centres not stated) | -1.58%
3 | CC(=O)N1CCN(c2ccccc2NC(=S)NC(=O)c2cc3ccccc3o2)CC1 | 16.4% (active)
4 | Cc1cc(C)c(C)c(S(=O)(=O)Nc2ccc(O)cc2)c1C | 3.2%
5 | OC(COCCC12CC3CC(CC(C3)C1)C2)CN1CCCCC1 (configuration not stated) | 3.12%
6 | O=C(N[C@@H](Cc1ccccc1)C(=O)OCc1ccccc1)c1nc[nH]c1C(=O)NC1CCNCC1 | -1.94%
7 | CCn1c(C(C)C)n[nH]c1=S | 1.98%
8 | c1cc(-c2nn[nH]n2)ccc1CN1CCCCC1 | 19.3% (active)
9 | Cc1nc(C(=O)NCc2ccccc2)sc1C1(C)CC(c2cccnc2)=NO1 (configuration not stated) | 6.13%
10 | CC1CCN(CC(=O)Nc2nccs2)CC1 | -1.58%
11 | COc1ccc(C(=O)NCc2ccc(C)cc2)cc1S(=O)(=O)N1CCCC1 | 5.16%
12 | COc1ccc2c(c1)SC(C)CC2=O (configuration not stated) | 10.6% (active)
13 | COc1cccc(OCc2nnc3n2N=C(c2ccccc2)C(CC(=O)O)S3)c1 (configuration not stated) | 1.48%
14 | COc1cc2ccccc2cc1C(=O)N(CCN(C)C)c1nc2c(F)cccc2s1 | 0.73%
15 | CCc1nnc(NC(=O)c2cc(S(=O)(=O)N3CCCCC3)ccc2C)s1 | 3.55%
16 | CNC(=O)c1c(NC(NC(=O)c2ccco2)C(=O)c2ccc(Cl)cc2)sc2c1CCCC2 (configuration not stated) | -4.03%
17 | COc1ccc(CCNC(=O)CC2SC(=Nc3cc(C)cc(C)c3)NC2=O)cc1OC (configuration not stated) | 1.71%
18 | Cc1ccc(CN2CCN(Cc3cn(C)nc3-c3ccccc3)CC2CCO)o1 (configuration not stated) | -1.42%
19 | CCN(C(=O)CSc1nnc(-c2ccncc2)o1)c1ccccc1 | -1.64%
20 | CC(C)OC(=O)c1ccc(NCc2cc(O)ccc2O)cc1Cl | 3.07%
21 | CC1(C)C(C=C(Cl)Cl)C1C(=O)N(Cc1ccc(Cl)cc1)C1CCS(=O)(=O)C1 (configuration not stated) | 0.53%
22 | COC(=O)c1cc(C(=O)OCC(=O)Nc2cc(C)on2)cc([N+](=O)[O-])c1 | 14.7% (active)
23 | CC(=O)NCCC(=O)Nc1cc(S(=O)(=O)N2CCOCC2)ccc1N1CCOCC1 | -0.71%
24 | CCOc1ccc(CNC(=O)C2CCCN(c3nnc(C)c4c(C)n(-c5ccccc5)nc34)C2)cc1 (configuration not stated) | 7.35%
25 | Cc1ccc(SCCC(=O)Nc2cc(C)on2)cc1 | -4.61%
26 | CN1c2ccc(C=O)c3c(C=O)ccc(c23)N(C)C1(C)C | 20.2% (active)

Row | SMILES | activation
27 | Cc1ccc2nc(-c3ccncc3)cc(C(=O)Nc3ccc4c(c3)OCCO4)c2c1 | 12.6% (active)
28 | Cc1noc(C)c1S(=O)(=O)N(CC(=O)NCc1ccc(Cl)cc1)c1ccc2c(c1)OCO2 | 1.78%
29 | Cc1cccc(NC(=O)CN2CCCN(S(=O)(=O)c3ccc(Br)s3)CC2)c1 | 0.97%
30 | Cc1onc(C(=O)Nc2ccc3c(c2)OCO3)c1[N+](=O)[O-] | 14.2% (active)
31 | COc1ccc(CN2CCCCC2C)cc1OC (configuration not stated) | -0.45%
32 | Cc1ccc(C)c(NC(=O)CCC(=O)N/N=C2/CC(=O)CC(C)(C)C2)c1 | 0.95%
33 | CCC(C)NC(=O)CCCc1ccccc1 (configuration not stated) | 14.8% (active)
34 | O=C(O[C@H]1[C@H](Cc2ccccc2)NS(=O)(=O)[C@H]2C[C@@H]3C=C[C@]12O3)c1ccc([N+](=O)[O-])cc1 | -6.9%
35 | Cc1cc(-c2ccc(C)c(S(=O)(=O)Nc3ccc(S(N)(=O)=O)cc3)c2)on1 | 1.19%
36 | CN(Cc1cnccn1)C(=O)c1cc(COc2cccc(C(F)(F)F)c2)on1 | 0.68%
37 | O=C(Nc1ccccc1Cc1ccccc1)c1ccc2c(c1)SC1=NS(=O)(=O)CCN12 | 6.02%
38 | Nc1ccc(C(=O)N2CCN(S(=O)(=O)c3ccc(Cl)cc3)CC2)cc1[N+](=O)[O-] | -1.02%
39 | COc1ccccc1CNC(=O)C1CCCN(S(=O)(=O)c2cccc3cccnc23)C1 (configuration not stated) | -3.07%
40 | CCCCCc1ccc(-c2ccc(C(=O)O)cc2)nc1 | 4.14%
41 | O=C(CNCc1cccs1)Nc1cc(S(=O)(=O)N2CCCC2)ccc1Cl | -2.05%
42 | Cc1ccc(C)c(Cn2nnc3c(=O)[nH]c(C(=O)Nc4ccc(F)cc4)nc32)c1 | -2.89%
43 | CCOc1ccccc1NC(=O)CCS(=O)(=O)c1cccc2nsnc12 | 6.16%
44 | CCN(CC)S(=O)(=O)c1cccc(NC(=O)c2ccc(S(=O)(=O)N3CCCC3)cc2)c1 | 13.2% (active)
45 | CC1(C)C2CCC1(CS(=O)(=O)NCCc1c[nH]c3ccccc13)C(=O)C2 (configuration not stated) | 41.5% (active)
46 | CC1CC(C)CN(CC(=O)N2c3ccccc3CCc3ccccc32)C1 (configuration not stated) | -4.89%
47 | O=C(Nc1ccc(Cl)cn1)c1ccc2c(c1)OCCO2 | 1.65%
48 | O=C(c1cccc([N+](=O)[O-])c1)N1CCN(Cc2ccccc2)CC1 | 5.31%
49 | CC(NC(=O)c1cc(-c2ccccc2)on1)c1ccccc1 (configuration not stated) | 18.9% (active)
50 | CCOC(=O)COn1c(=O)c(-c2ccc(OCC)cc2)[n+]([O-])c2ccccc21 | -0.87%
51 | COc1cccc(-n2c(SCC(=O)NC3CCCCC3)nc3n[nH]c(C)c3c2=N)c1 | 0.63%
52 | CCOC(=O)CC(=O)CSc1nc(-c2ccccc2)cc(-c2ccc(Cl)cc2)c1C#N | 10.7% (active)

Row | SMILES | activation
53 | CN(C)CCCO/N=C(\c1ccccc1)c1ccncc1 | 7.85%
54 | O=c1cc(CO)oc(C(Nc2cccc([N+](=O)[O-])c2)c2ccccn2)c1O (configuration not stated) | 0.87%
55 | COCCCn1c(-c2cccs2)nc2nc3ccccc3nc21 | -0.51%
56 | CCCOc1ccc(C(=O)C(CCC(CNCC)C(=O)c2ccc(OCCC)cc2)CNCC)cc1 (configuration not stated) | 19.9% (active)
57 | OCCC1CN(Cc2cccn2-c2nccs2)CCN1CCc1ccccc1 (configuration not stated) | 0.07%
58 | Cn1c(=O)[nH]c(=O)c2c1nc(N(CCO)Cc1ccccc1)n2Cc1ccccc1Cl | -3.62%
59 | O=C1CCCc2nn(-c3ccccc3)nc21 | -0.59%
60 | COc1ccc(CNC(=O)CN(Cc2ccccc2Cl)C(=O)c2csnn2)cc1 | 0.86%
61 | CCc1ccc(CNC(=O)C2CCN(c3nnc(C)c4c(C)n(-c5ccc(C)cc5)nc34)CC2)cc1 | 11.9% (active)
62 | CC(=O)c1c(C)[nH]c(C(=O)OCC(=O)Nc2c(C)cccc2C)c1C | 17.5% (active)
63 | Cc1nn(CC(=O)Nc2ccc3c(c2)OCO3)c(C)c1[N+](=O)[O-] | 6.4%
64 | CC(CCn1cccn1)NC(=O)CCc1nnc(CCc2ccccc2)o1 (configuration not stated) | 4.98%
65 | O=C(COc1ccccc1F)Nc1nc(-c2ccccn2)cs1 | -1.27%
66 | O=C1[C@@H]2C(Cc3ccc(O)cc3)NC3(C(=O)Nc4ccc(F)cc43)[C@@H]2C(=O)N1c1ccc(F)cc1 (some centres not stated) | 1.44%
67 | O=C(NCCS(=O)(=O)c1ccc(Br)cc1)c1ccccc1Cl | 0.17%
68 | NC(=O)C1(N2CCCCC2)CCN(C2CC(=O)N(Cc3ccc(N4CCCC4=O)cc3)C2=O)CC1 (configuration not stated) | 1.47%
69 | Clc1ccc(CN2CCCCCC2)cc1Cl | 1.18%
70 | CCOc1ccc(NC(=O)c2cc(C)nc3ccccc23)cc1 | 6.43%
71 | CCCN1C(=O)C(NS(=O)(=O)c2ccc(N)cc2)(C(F)(F)F)C(C(=O)OC)=C1C (configuration not stated) | -4.18%
72 | Cc1c(C(=O)N2CCCc3ccccc32)oc2ccccc12 | 5.91%
73 | Cc1cc(NC(=O)CSc2nccn2-c2ccc([N+](=O)[O-])cc2)no1 | -1.99%
74 | CCC1(C)NC(=O)N(CC(=O)N2CCN(c3cccc(Cl)c3)CC2)C1=O (configuration not stated) | 0.94%
75 | Cc1ccc(Cc2cnc(N)s2)o1 | -3.06%
76 | O=C(Cn1nnc(-c2ccccc2)n1)N/N=C/c1ccc(-c2ccc(Cl)cc2)o1 | 1.41%
77 | CCOC(=O)N1CCC(Nc2c(NCCCN3CCN(c4ccc(OC)cc4)CC3)c(=O)c2=O)CC1 | -0.13%
